# Unmarked numbers belong to inactive results.
# Compound: Fc1ccc(N2CCN(c3nc4c(CN(C(CCl)=O)CC4)cn3)CC2)cc1.Cl.Cl
# Assay: log2 ratio of Biotin-Ahx-Ub-VS probe labelling (compound/DMSO); higher = less target engagement, active = hit call of the paper (q ≤ 0.05, log2 ratio ≤ -1)
# Conditions: compound concentration: 50uM; treatment time: 3 h
# How it was run: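 HEK293T lysate (495 µg per sample, in Tris/CHAPS/IGEPAL buffer with protease inhibitors) was treated in triplicate with compound at 50 or 200 µM or with DMSO for 3 h. It was then treated with Biotin-Ahx-Ub-VS (0.5 µM final) for 1 h. Labelled DUBs were NeutrAvidin-enriched, digested with LysC and trypsin, and run by diaPASEF LC-MS/MS. Median-normalised label-free quantities gave average log2 ratios compound/DMSO by unpaired t-test, using proteins with ≥2 unique peptides.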
# Chain of UniProt Q9P275 (Q9P275 whole entry): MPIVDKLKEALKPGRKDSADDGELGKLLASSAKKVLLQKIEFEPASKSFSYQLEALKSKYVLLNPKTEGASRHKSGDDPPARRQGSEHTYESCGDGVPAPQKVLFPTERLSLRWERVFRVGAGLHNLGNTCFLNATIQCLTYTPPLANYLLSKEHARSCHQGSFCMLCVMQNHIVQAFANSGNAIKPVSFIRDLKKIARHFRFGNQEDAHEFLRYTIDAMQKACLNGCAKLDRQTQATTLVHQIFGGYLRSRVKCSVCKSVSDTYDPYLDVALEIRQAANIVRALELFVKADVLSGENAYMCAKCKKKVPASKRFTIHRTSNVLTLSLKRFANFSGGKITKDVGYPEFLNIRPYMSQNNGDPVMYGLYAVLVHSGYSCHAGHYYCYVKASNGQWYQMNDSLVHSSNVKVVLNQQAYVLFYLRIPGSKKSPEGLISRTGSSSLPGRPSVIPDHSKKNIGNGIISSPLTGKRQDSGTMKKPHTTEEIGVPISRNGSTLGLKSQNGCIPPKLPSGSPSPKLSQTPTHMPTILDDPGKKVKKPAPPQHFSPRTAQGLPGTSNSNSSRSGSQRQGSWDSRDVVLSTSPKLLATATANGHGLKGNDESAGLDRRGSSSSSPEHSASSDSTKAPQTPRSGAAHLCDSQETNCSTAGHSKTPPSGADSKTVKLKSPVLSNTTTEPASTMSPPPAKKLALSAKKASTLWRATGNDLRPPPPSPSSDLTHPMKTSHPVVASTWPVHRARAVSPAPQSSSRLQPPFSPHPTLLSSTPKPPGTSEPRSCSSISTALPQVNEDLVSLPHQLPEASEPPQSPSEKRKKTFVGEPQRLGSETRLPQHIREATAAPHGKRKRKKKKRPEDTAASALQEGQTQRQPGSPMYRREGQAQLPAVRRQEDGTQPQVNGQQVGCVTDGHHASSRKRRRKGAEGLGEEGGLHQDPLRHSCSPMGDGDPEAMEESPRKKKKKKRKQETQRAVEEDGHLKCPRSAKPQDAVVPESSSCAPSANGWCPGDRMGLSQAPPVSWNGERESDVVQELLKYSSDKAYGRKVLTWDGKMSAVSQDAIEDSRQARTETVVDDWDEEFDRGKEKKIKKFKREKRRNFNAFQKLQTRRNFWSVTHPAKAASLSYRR
# Chain of UniProt Q96FW1 (Q96FW1 whole entry): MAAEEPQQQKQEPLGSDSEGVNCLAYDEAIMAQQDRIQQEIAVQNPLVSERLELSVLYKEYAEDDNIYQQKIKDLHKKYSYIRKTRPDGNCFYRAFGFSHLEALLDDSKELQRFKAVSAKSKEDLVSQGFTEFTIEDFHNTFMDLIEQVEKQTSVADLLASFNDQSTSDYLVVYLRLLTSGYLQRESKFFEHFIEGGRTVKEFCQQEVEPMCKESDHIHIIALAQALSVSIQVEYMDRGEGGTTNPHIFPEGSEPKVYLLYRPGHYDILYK
# Chain of UniProt Q9UGI0 (Q9UGI0 whole entry): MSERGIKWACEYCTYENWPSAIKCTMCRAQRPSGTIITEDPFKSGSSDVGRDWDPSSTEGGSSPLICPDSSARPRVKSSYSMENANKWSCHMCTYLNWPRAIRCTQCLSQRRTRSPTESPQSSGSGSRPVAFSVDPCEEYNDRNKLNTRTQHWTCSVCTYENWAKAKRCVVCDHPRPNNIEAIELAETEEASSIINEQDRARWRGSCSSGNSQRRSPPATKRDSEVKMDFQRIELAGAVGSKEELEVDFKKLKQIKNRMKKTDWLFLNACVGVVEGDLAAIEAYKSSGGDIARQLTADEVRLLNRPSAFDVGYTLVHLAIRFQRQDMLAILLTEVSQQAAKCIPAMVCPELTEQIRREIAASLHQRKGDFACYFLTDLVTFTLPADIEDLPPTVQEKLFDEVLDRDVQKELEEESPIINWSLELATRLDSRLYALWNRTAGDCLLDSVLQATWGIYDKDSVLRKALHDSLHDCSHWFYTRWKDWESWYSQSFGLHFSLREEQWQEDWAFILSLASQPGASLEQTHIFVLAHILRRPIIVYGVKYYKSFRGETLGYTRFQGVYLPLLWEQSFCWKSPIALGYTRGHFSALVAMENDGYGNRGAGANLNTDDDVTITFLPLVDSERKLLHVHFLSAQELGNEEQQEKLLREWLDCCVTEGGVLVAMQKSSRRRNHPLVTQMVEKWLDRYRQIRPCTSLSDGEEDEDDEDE
# Chain of UniProt Q9Y5K5 (Q9Y5K5 whole entry): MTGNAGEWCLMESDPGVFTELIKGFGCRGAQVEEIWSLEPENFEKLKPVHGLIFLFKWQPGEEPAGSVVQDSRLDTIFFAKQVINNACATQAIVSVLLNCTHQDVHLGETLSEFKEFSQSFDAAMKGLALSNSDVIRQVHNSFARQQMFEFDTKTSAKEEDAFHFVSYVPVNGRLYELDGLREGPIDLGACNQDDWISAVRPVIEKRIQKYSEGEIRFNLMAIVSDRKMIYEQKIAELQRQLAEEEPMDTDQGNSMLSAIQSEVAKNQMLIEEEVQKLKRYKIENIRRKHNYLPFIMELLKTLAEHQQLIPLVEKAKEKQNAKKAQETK
# Chain of UniProt Q9UHP3 (Q9UHP3 whole entry): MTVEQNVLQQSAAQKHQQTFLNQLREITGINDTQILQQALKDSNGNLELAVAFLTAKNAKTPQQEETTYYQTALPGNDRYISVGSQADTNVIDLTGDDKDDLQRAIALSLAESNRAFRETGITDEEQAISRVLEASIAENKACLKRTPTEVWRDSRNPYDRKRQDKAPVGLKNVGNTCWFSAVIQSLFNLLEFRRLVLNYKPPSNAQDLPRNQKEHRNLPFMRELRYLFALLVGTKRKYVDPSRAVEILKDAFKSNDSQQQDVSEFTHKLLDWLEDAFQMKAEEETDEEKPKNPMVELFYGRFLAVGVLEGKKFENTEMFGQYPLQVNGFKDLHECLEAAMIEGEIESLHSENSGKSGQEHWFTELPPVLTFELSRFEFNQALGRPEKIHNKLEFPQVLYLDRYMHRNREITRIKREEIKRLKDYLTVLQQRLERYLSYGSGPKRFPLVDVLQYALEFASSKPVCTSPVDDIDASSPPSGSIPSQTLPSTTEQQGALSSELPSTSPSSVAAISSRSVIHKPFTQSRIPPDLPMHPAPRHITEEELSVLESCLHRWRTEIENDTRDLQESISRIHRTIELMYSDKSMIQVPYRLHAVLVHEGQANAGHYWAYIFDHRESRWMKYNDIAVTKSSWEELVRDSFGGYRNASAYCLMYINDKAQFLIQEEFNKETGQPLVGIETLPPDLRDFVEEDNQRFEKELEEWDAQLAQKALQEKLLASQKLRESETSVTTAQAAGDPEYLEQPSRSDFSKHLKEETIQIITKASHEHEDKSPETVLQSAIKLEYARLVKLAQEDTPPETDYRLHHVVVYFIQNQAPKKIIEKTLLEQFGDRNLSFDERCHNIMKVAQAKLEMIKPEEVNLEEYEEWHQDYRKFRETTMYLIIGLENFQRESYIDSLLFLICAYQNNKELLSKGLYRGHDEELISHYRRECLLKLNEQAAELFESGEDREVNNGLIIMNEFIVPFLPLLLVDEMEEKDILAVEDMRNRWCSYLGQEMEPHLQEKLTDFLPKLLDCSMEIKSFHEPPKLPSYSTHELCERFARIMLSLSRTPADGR
# Chain of UniProt O00303 (O00303 whole entry): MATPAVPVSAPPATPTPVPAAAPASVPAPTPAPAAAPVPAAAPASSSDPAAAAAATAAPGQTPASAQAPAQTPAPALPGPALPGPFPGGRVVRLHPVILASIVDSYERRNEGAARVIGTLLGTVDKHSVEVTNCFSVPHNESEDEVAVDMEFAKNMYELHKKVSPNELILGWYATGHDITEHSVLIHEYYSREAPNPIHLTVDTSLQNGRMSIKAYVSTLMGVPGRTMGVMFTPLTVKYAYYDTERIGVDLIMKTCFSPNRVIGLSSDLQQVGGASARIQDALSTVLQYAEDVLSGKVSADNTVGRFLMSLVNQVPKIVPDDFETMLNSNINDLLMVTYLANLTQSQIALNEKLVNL
# Chain of UniProt Q9Y5T5 (Q9Y5T5 whole entry, looked up): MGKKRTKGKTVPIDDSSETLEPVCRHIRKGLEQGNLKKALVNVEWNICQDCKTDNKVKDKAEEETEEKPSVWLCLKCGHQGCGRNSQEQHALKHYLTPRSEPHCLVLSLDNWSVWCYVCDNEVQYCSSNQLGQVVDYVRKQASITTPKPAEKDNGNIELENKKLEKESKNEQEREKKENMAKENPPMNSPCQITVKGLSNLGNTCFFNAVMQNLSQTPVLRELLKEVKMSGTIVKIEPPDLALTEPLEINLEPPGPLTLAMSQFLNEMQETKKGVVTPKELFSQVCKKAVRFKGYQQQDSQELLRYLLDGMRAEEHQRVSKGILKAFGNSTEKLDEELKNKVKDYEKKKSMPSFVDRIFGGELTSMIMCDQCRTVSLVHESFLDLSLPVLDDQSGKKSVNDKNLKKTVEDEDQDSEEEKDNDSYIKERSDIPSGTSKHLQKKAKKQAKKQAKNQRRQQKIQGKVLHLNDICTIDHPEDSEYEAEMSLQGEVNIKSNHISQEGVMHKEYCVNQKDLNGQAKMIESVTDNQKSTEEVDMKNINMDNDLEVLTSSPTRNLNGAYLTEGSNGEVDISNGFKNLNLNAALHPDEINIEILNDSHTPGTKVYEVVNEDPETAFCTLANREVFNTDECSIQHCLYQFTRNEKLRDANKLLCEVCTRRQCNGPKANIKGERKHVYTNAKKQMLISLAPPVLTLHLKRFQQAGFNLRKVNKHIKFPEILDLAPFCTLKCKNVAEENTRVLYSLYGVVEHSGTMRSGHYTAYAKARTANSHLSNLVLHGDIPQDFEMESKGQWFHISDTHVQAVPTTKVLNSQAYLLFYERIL
# Chain of UniProt P62068 (P62068 whole entry): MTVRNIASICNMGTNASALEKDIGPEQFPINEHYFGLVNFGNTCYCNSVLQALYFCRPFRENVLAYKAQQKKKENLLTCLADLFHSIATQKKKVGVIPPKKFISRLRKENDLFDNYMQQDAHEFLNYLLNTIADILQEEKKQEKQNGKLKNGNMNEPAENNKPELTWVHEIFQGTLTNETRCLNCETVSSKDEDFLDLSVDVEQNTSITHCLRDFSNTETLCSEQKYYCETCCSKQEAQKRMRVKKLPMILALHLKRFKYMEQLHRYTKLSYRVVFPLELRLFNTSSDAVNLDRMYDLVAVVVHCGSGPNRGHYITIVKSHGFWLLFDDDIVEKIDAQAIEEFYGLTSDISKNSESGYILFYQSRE
row,Target,log2 ratio of Biotin-Ahx-Ub-VS probe labelling
1,USP54 (UniProt Q70EL1),-0.663
2,UniProt Q5T2D3,-0.00755
3,USP28 (UniProt Q96RU2),-0.134
4,UniProt Q70EL2,-0.414
5,USP22 (UniProt Q9UPT9),-0.16
6,OTUD6B (UniProt Q8N6M0),-0.105
7,EIF3F (UniProt O00303),0.028
8,USP36 (UniProt Q9P275),-0.181
9,USP16 (UniProt Q9Y5T5),-0.277
10,UCHL5 (UniProt Q9Y5K5),-0.226
11,OTUD7B (UniProt Q6GQQ9),-0.187
12,USP14 (UniProt P54578),0.108
13,USP7 (UniProt Q93009),-0.507
14,USP34 (UniProt Q70CQ2),-0.25
15,OTUB1 (UniProt Q96FW1),0.0783
16,USP9X (UniProt Q93008),-0.231
17,COPS5 (UniProt Q92905),-0.304
18,USP10 (UniProt Q14694),-0.0782
19,USP46 (UniProt P62068),-0.241
20,YOD1 (UniProt Q5VVQ6),0.0837
21,BAP1 (UniProt Q92560),-0.262
22,UniProt P51784,0.0256
23,USP25 (UniProt Q9UHP3),0.382
24,UniProt Q9UGI0,-0.0659

# Same assay, conditions: compound concentration: 200uM; treatment time: 3 h
row,Target,log2 ratio of Biotin-Ahx-Ub-VS probe labelling
1,USP54 (UniProt Q70EL1),0.547
2,UniProt Q5T2D3,-0.416
3,USP28 (UniProt Q96RU2),-1.12 (active)
4,UniProt Q70EL2,-0.995
5,USP22 (UniProt Q9UPT9),-0.168
6,OTUD6B (UniProt Q8N6M0),-1.28 (active)
7,EIF3F (UniProt O00303),0.0109
8,USP36 (UniProt Q9P275),-0.183
9,USP16 (UniProt Q9Y5T5),-0.62
10,UCHL5 (UniProt Q9Y5K5),-1.37 (active)
11,OTUD7B (UniProt Q6GQQ9),-1.57 (active)
12,USP14 (UniProt P54578),-0.424
13,USP7 (UniProt Q93009),-1.83 (active)
14,USP34 (UniProt Q70CQ2),-0.554
15,OTUB1 (UniProt Q96FW1),-0.137
16,USP9X (UniProt Q93008),-1.53 (active)
17,COPS5 (UniProt Q92905),0.0806
18,USP10 (UniProt Q14694),-0.162
19,USP46 (UniProt P62068),-1.72 (active)
20,YOD1 (UniProt Q5VVQ6),-0.394
21,BAP1 (UniProt Q92560),-1.91 (active)
22,UniProt P51784,-1.01 (active)
23,USP25 (UniProt Q9UHP3),-1.03
24,UniProt Q9UGI0,-0.664

# Source: the supplement of paper PMC11732987, “Enantioselective OTUD7B fragment discovery through chemoproteomics screening and high-throughput optimisation” (Communications Chemistry, 2025)
